Measured values published in PubChem BioAssay AID893 (National Center for Advancing Translational Sciences (NCATS), 2007).
Several values for one entry are separate records, joined by “and”; a condition that tells them apart may be missing. Identical values can stand only once. In all, about 75,000 compounds went through this assay and about 5,700 (7.6%) were called active. Inconclusive results (about 7%) are left out. The sample holds actives, similar compounds and a random draw of the others, so the mix is not that of the screen. The call rests on the fitted dose curve; in most records, active means well fitted inhibition curve with a large enough effect; inconclusive means small, poorly fitted or top-dose-only effect; inactive means no such curve, though single readings can be large or run the other way.

These compounds were tested against 3-hydroxyacyl-CoA dehydrogenase type-2 (Homo sapiens) (UniProt Q99714) (assay: qHTS Assay for Inhibitors of HSD17B4, hydroxysteroid (17-beta) dehydrogenase 4). Details: recombinant HSD17B10, NADH fluorescence kinetic; series mostly up to 57.1 µM; activity change, negative = inhibition: at the top concentration.
Method in brief: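 Enzyme plus compound, 15 min room temperature; substrate mix added (NAD+ 1 mM, beta-hydroxybutyryl-CoA 90 uM final); plates read kinetically for NADH fluorescence. HADH2 was His-tagged, E. coli-derived, 20 nM.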
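Further: the protocol describes HADH2 (HSD17B10) and not the HSD17B4 of the title; nearly all actives have a fitted effect of over 70% in size.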
On the % scale 0 is the no-effect control and ±100 the full control effect; potency means the concentration at half of the fitted maximal effect.

Compound | activity change, negative = inhibition | Potency
COc1ccc(N(CC(=O)NC(C)(C)C)C(=O)c2ccco2)cc1 | 7.51% (inactive) | 
COc1ccc2oc(=O)c(C(=O)N3CCN(c4ccccc4F)CC3)cc2c1 |  | 25.1 µM (active)
Cc1ccnc(SCCn2c(N(C)Cc3ccccc3)nc3c2c(=O)n(C)c(=O)n3C)n1 |  | 31.6 µM (active)
O=C(NC1CCCC1)c1ccc(Br)s1 | 0.0814% (inactive) | 
COC(C)(C)[C@]12CC(O)(C(C)C)ON1[C@H]1CCCCC1N2O (stereo not given in full) | 8.36% (inactive) | 
CCN1C(=O)c2cccc3c(N)ccc1c23 | 0.994% (inactive) | 
NCC(=O)[C@@H](O)[C@H](O)[C@H](O)CO | 0.448% [at 11.4 µM] (inactive) | 
CCCCNC(=O)c1c[nH]c2ccc(S(=O)(=O)Nc3ccc(OCC)cc3)cc2c1=O | -13.3% (inactive) | 
C=CC(=C)CCC=C(C)C | -4.3% (inactive) | 
COC(=O)[C@@H]1CC[C@H](C)[C@@H](c2ccc(C)cc2)N1C(=O)c1ccc(/C=N\O[C@@H](C)c2cn([C@H](CO)Cc3ccccc3)nn2)cc1 | -0.702% [at 11.4 µM] (inactive) and -3.31% [at 11.4 µM] (inactive) | 
CCCN1C(=O)C(NC(C)=O)c2cc(OC)ccc21 (stereo not given) | -3.97% (inactive) | 
Cc1cc2nc(-c3ccc(NC(=O)c4cccnc4)cc3)oc2cc1C | 435% (inactive) | 
CCN(CC)S(=O)(=O)c1cc(C(=O)Nc2ccccn2)ccc1C | 4.29% (inactive) | 
CCCCn1c(SCC(=O)N2CCC(C(=O)OCC)CC2)nc2cc(S(N)(=O)=O)ccc21 | 5.42% (inactive) | 
O=C1CC(c2ccccc2)C(=O)N1c1cccc(O)c1 (stereo not given) | 3.33% (inactive) | 
C=CCOC(=O)COCCC(C)C | 4.39% (inactive) | 
CC(=O)C1C(c2ccc(Cl)cc2)NC(=O)NC1(O)C(F)(F)F (stereo not given) | 0.683% (inactive) | 
c1ccc(CCc2nc(-c3ccncc3)no2)cc1 | 12% (inactive) | 
O=C(Nc1cccc(NC(=O)N2CCN(c3ccccc3)CC2)c1)N1CCN(c2ccccc2)CC1 | -8.85% (inactive) | 
C=CCOc1ccc(/C=N/n2cncn2)cc1OC |  | 15.8 µM (active)
CCOc1ccc(CNC(=O)C2CCC(=O)N2C2CCCC2)cc1OC (stereo not given) | -0.818% (inactive) | 
COC(=O)c1c(NC(=O)c2cccs2)sc2c1CCCC2 |  | 31.6 µM (active)

Compound | activity change, negative = inhibition | Potency
COc1ccc(CCN=C2SCC(=O)N2C)cc1OC | 11.7% (inactive) | 
COc1ccc(C(=O)Nc2nncs2)c(OC)c1 | -6.6% (inactive) | 
Cc1c(C(=O)CN2CCOCC2)[nH]c2ccccc12 | -6.78% (inactive) | 
Cc1ccc(F)cc1NC(=O)c1ccc2c(c1)OCO2 | 6.19% (inactive) | 
O=C(O)c1ccc(COc2c(F)c(F)cc(F)c2F)o1 | 0.716% (inactive) | 
COc1cccc(NC(=O)C(C)Oc2ccccc2)c1 (stereo not given) | -0.198% (inactive) | 
O=C(O)C1C2C=CC(C2)C1C(=O)N1CCN(CCO)CC1 (stereo not given) | 12.8% (inactive) | 
O=c1cc(Cn2nnc(-c3ccc(Cl)cc3)n2)nc2sccn12 | -10.6% (inactive) | 
COc1ccc(S(=O)(=O)N2CCC(C(=O)N3CCOCC3)CC2)cc1OC | 7.24% (inactive) | 
Cc1ccc(S(=O)(=O)N(C)CC(=O)N2CCc3ccccc32)cc1 | -7.67% (inactive) | 
O=C(CN1CCOCC1)N1CCCc2c1c(=O)oc1ccc(OCc3ccccc3)cc21 |  | 31.6 µM (active)
O=S(=O)(O)c1nc2ccccc2n1Cc1ccc(Cl)cc1 | -1.86% (inactive) | 
COc1cc2cc(CN(CCN3CCCC3)C(=O)Nc3ccccc3Cl)c(=O)[nH]c2cc1OC |  | 25.1 µM (active)
COc1ccc2oc(=O)c(C(=O)N3CCCc4ccccc43)cc2c1 | 4.06% (inactive) | 
C=C[C@](C)(O)CCC1C(=C)CCC2[C@@](C)(CO)CCC[C@@]12C (stereo not given in full) | -2.46% (inactive) | 
CCn1nc(NC(=O)c2ccco2)c2cc3ccc(C)cc3nc21 |  | 20 µM (active)
O=S(=O)(c1ccccc1)N1CCC2(CC1)CN(Cc1nccs1)C2 | 6.63% (inactive) | 
CCn1cc(C(=O)NCc2ccc3c(c2)OCO3)c2cc(OC)c(OC)cc2c1=O | -19.8% (inactive) | 
CC1=C2C(=O)OC(c3ccoc3)C2(C)CCC1 (stereo not given) | 0.438% (inactive) | 
O=C(c1c(Cl)nc2sccn12)N1CCCc2ccccc21 | 6.22% (inactive) | 
Cc1cccc(Br)c1 | 2.64% (inactive) | 
O=C1c2cccc3cccc(c23)N1CN1CCN(c2ccccn2)CC1 | 2.8% (inactive) | 

Compound | activity change, negative = inhibition | Potency
CC(C)OC(=O)CN1C(=O)c2ccccc2C1=O | 7.56% (inactive) | 
CCOC(=O)CSc1nnc(CNc2nc(-c3ccccc3)cs2)n1C | -8.89% (inactive) | 
Cc1nc2ccc(S(=O)(=O)NC(C(=O)N3CCCCCC3)C(C)C)cc2s1 (stereo not given) | 4.54% (inactive) | 
C[C@@H]1/C=C\CC(=O)OC[C@H]2O[C@@H](C=C[C@@H]2O)[C@H](C)/C=C\CC(=O)OC[C@H]2O[C@H]1C=C[C@@H]2O | -0.26% [at 11.4 µM] (inactive) | 
C=CCSc1nc2c(c(=O)[nH]1)C(C(C)C)C(C#N)=C(N)O2 (stereo not given) | 3.83% (inactive) | 
CC(C)NC(=O)N1CC[C@@]2(CCCN(C(=O)c3ccco3)C2)C1 | 4.84% (inactive) | 
CC1CCCC(C)N1CCCNC(=O)c1cc2c(=O)n(C)c3ccccc3c2n1C (stereo not given) |  | 31.6 µM (active)
CC(C)c1ccc2c(c1)c(SC(C)(C)C)c(CC(C)(C)C(=O)O)n2Cc1ccc(Cl)cc1 |  | 10 µM (active) and 3.98 µM (active)
CCOC(=O)CSc1nnc(-c2ccco2)n1C | 2.61% (inactive) | 
COc1ccc2[nH]cc(CCNc3nc(-c4cccc(NS(C)(=O)=O)c4)nc4ccccc34)c2c1 | -12.8% (inactive) | 
Cc1ccc(-c2nc(CS(=O)CC(=O)NC3CCCC3)c(C)o2)cc1 (stereo not given) | -6% (inactive) | 
O=C(Nc1c(C(=O)N2CCCCC2)cnn1-c1ccccc1)c1ccco1 | 6.7% (inactive) | 
Cc1ccc(N2C(=O)c3oc4ccccc4c(=O)c3C2c2cccnc2)nc1 (stereo not given) | 5.96% (inactive) | 
COc1cc(C2C(C(=O)Nc3ccccc3OC)=C(C)Nc3ncnn32)ccc1O (stereo not given) | 4.6% (inactive) | 
CC(=O)N1CCC(C(=O)Nc2nc(-c3ccccc3)ns2)CC1 |  | 10 µM (active)
Cc1nc2c(C(=O)NCc3ccc4c(c3)OCO4)c[nH]n2c(=O)c1Cc1ccccc1F |  | 31.6 µM (active)
COc1ccc(/C=C/NC(=O)c2ccc(OC)cc2)cc1 | 7.09% [at 11.4 µM] (inactive) | 
CO[C@H]1COC(=O)[C@H](Cc2ccccc2)NC(=O)C/C=C\[C@@H](C)[C@H](OC)COC(=O)C/C=C\[C@@H]1C | -5.43% [at 11.4 µM] (inactive) | 
COC(=O)[C@@]1(Cc2ccc(OC)cc2)[C@H]2c3cc(C(=O)N4CCCC4)n(Cc4ccc(C(F)(F)F)nc4)c3C[C@H]2CN1C(=O)c1ccccc1 | 5.51% (inactive) | 
CN(C)/C=N/c1cc(=O)n(C)c(=O)n1CC1CC1 | -6.59% (inactive) | 
CCN1C(=O)C(C(=O)NC(C)c2ccccc2)C2CC1(C)Oc1ccccc12 (stereo not given) | 1.95% (inactive) | 
